A short description of assay [1]: compounds altering circadian rhythm period length – cell-based, LOPAC library, luminescence reporter (AID 2774).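 Further: values are relative to mean of DMSO wells on each plate.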 Particulars: circadian reporter cells, at 7 µM, actives lie on both sides.
Assay [2] relates to Hepatitis C virus NS3 helicase. Kind of assay: blockers of NS3h binding to ssDNA – biochemical, fluorescence polarization, LOPAC1280 library, primary screen (AID 687035; in the data active means inhibition above about 37%). Particulars: Purified HCV NS3 helicase, Cy5-dT15 ssDNA binding fluorescence polarization; stronger effect = higher value; concentration not given here. On the technique in general: In fluorescence polarisation assays a small probe gives low polarisation when free and higher when bound to something large.

A short description of assay [3]: compounds altering Cy5-DNA-NS3h complex signal – biochemical, LOPAC1280, artefact control for HCV NS3 helicase inhibitor project (AID 687037). Particulars: Cy5-DNA-NS3h complex fluorescence interference counterscreen. On the technique in general: The purpose of a counterscreen is to sort out artefacts and off-target activity.
For assay [4], the system named is Aerobactin synthetase IucA (Klebsiella pneumoniae, hypervirulent). Kind of assay: biochemical IucA inhibition screen of LOPAC library by absorbance (AID 1346212).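 Further: 100% = no compound wells and 0% = no enzyme wells.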 Conditions: IucA enzyme assay, absorbance (OD) readout; stronger effect = lower value;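 tested at 8 µM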.
Assay [5] is described as follows: viability loss with induced miR-34 in A549 – imaging, A549 dox-inducible miR-34, nuclei and caspase counts, primary screen (AID 1347080;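 active means compounds whose cell count with miR-34 switched on is under 0.7 times the count with it off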). Particulars: A549 miR-34 inducible, Hoechst nuclei count, 48 h.
Assay [6] is described as follows: blockers of cellular phospholipid synthesis – cell-based, LOPAC library, screen 4, primary screen (AID 1347384). Conditions: animal cells, phospholipid biosynthesis inhibition screen; at 10 µM.
Assay [7] is described as follows: galactose survival enhancers in mitochondrial complex I cybrids – cell-based, galactose medium, ATP luminescence, primary screen (AID 1645843;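 active means z-score of at least 1.8 in each of two replicates, scored against plate mean and spread of sample wells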;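 further: positive z means more ATP and so rescue of galactose-driven cybrid death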). Particulars: complex I mutant cybrid cells, 72 h, stronger effect = higher value.
Assay [8] can be described thus: compounds altering viability of human ES cells (AID 493140).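 Further: cells exposed to compounds for four days before counting.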 Conditions: human embryonic stem cell survival screen; stronger effect = higher value.
The nature of assay [9]: viability loss in pontine glioma line – cell-based, SU-DIPG-XVII, MIPE5.0, CellTiter-Glo, qHTS, dose response (AID 1347060; cut-off not given, nearly all actives have AC50 up to about 26 µM;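 further: cells exposed to compound for 48 hours before viability readout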). Conditions: CellTiter-Glo ATP luminescence. On the technique in general: Cellular ATP, detected with luciferase, serves as a proxy for viable cell number.
Assay [10] can be described thus: viability loss in pontine glioma line – cell-based, SU-DIPG-XIII, MIPE4.0, CellTiter-Glo, qHTS, dose response (AID 1347061; cut-off not given, nearly all actives have AC50 up to about 37 µM;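 further: cells exposed to compound for 48 hours before readout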). Conditions: CellTiter-Glo ATP luminescence.
Assay [11] in a line: viability loss in pontine glioma line – cell-based, SU-DIPG-IV, MIPE4.0, CellTiter-Glo, qHTS, dose response (AID 1347063; cut-off not given, nearly all actives have AC50 up to about 30 µM;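 further: compound exposure lasted 48 hours before the viability readout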). Particulars: CellTiter-Glo ATP luminescence.
Assay [12] in a line: viability loss in pontine glioma line – cell-based, SU-DIPG-XXV, MIPE5.0, CellTiter-Glo, qHTS, dose response (AID 1347065; cut-off not given, nearly all actives have AC50 up to about 26 µM;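 further: cells exposed to compound for 48 hours before ATP readout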). Conditions: CellTiter-Glo ATP luminescence.
Assay [13] in a line: growth inhibition of DIPG cells – cell-based, MIPE4.0 library, CellTiter-Glo luminescence, qHTS (AID 1347066; cut-off not given, nearly all actives have AC50 up to about 30 µM;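 further: cells exposed to compound for 48 hours before readout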). Conditions: SU-DIPG-VI viability, CellTiter-Glo ATP luminescence.
Assay [14] in a line: JHH-DIPG-1 glioma cell viability, MIPE5.0 library, CellTiter-Glo luminescence, qHTS (AID 1347067; cut-off not given, nearly all actives have AC50 up to about 26 µM;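 further: cells exposed to compound for 48 hours before readout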). Particulars: JHH-DIPG-1 glioma viability, CellTiter-Glo ATP luminescence.
Assay [15] can be described thus: P. berghei load reduction in hepatocytes – cell-based, HepG2, luciferase luminescence, HepG2 viability, primary screen (AID 624349; in the data active means parasite load remaining mostly below about 12%, no sharp cut-off; inactive means mostly above about 10%;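 further: 100% = mean of DMSO negative control wells on the same plate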). Particulars: P. berghei liver stage in HepG2, luciferase luminescence, concentration not given here; parasite load remaining: stronger effect = lower value; viability: measured here: HepG2 viability without parasites.
[16] abbreviates: measured here: relative caspase fold change +Dox/-Dox.
[17] abbreviates: measured here: total cells with miR-34 induction, stronger effect = lower value.
Setting [18] is: measured here: total cells without miR-34 induction.

The values that follow come from PubChem BioAssay.

Usually inhibition stands for the drop in the measured response relative to a control, in per cent. For orientation: remaining activity means the signal under treatment as a percentage of the control signal. The AC50 is the concentration at which the activity in the assay is half-maximal. In general, viability refers to a read-out of living cells in per cent, often relative to untreated cells.

Results filed as inconclusive are left out. Active and inactive are the calls of the source. Unless noted, how the calls were made is not given here.

In the case of `C[C@]12CCC3C(CC[C@H]4C[C@H](O)CC[C@]34C)C1CC[C@@H]2C(=O)CO` (stereo not given in full), the period change in assay [1] is 0.065 h (inactive). Further, the inhibition in assay [2] is -2% (inactive). Moreover, in [3], the fluorescence ratio (interference) is 1 (inactive). Further, the remaining activity in [4] is 121% (inactive). Also, the results for the fold change in assay [5] (stronger effect = lower value) and in assay [5] (setting [16]) were 1.06 (inactive) and 0.876, respectively. Further, the values for the cell count in assay [5] (setting [17]) and in assay [5] (setting [18]) were 10400 and 9790, respectively. The outcome in assay [6] was inactive. In addition, the z-score in assay [7] is -0.26 (inactive).
Take `COC[C@H]1OC(=O)c2coc3c2[C@@]1(C)C1=C(C3=O)C2CCC(=O)[C@@]2(C)C[C@H]1OC(C)=O` (stereo not given in full): the period change in [1] was -0.52 h (inactive). Also, the survival in [8] is 37.8 (inactive). The inhibition in assay [2] is -1% (inactive). The fluorescence ratio (interference) in [3] was 1 (inactive). Also, in [4], the remaining activity is 109% (inactive). In addition, the AC50 is 5.25 µM (active) in [9]; 23.5 µM (active) in assay [10]; 3.72 µM (active) in [11]; 2.63 µM (active) in [12]; 18.7 µM (active) in [13]; 4.17 µM (active) in [14]. Further, the fold change in assay [5] (stronger effect = lower value) was 1.01 (inactive); in [5] (setting [16]), 1.88. Further, the cell count came to 3350 in [5] (setting [17]) and 3320 in [5] (setting [18]). In assay [6], the compound was classed as inactive. Further, the z-score in assay [7] was 0.165 (inactive).
For `CC1(C(=O)O)C2CCC(O2)C1(C)C(=O)O` (stereo not given), the period change in assay [1] is 0.3 h (inactive). Moreover, the survival in assay [8] was 0.417 (inactive). Further, the inhibition in [2] is -5% (inactive). Moreover, the fluorescence ratio (interference) in [3] was 1 (inactive). Also, the remaining activity in [4] was 118% (inactive). In addition, the fold change in [5] (stronger effect = lower value) was 0.789 (inactive); in [5] (setting [16]) it was 1.91. Also, the cell count in assay [5] (setting [17]) was found to be 286; in [5] (setting [18]), 362. Also, the compound was called inactive in [6]. In [7], the z-score is -1.46 (inactive).
In the case of `CCn1cnc2c(Nc3cccc(Cl)c3)nc(N[C@@H]3CCCC[C@@H]3N)nc21`, the period change in assay [1] is 0.275 h (inactive). Besides, the parasite load remaining in assay [15] is 33.4% (inactive). In [15], the viability amounted to 108%. Also, in assay [2], the inhibition was -2% (inactive). Further, the fluorescence ratio (interference) in assay [3] was 0.9 (inactive). In addition, in assay [4], the remaining activity was 98.9% (inactive). Also, the results for the fold change in [5] (stronger effect = lower value) and in assay [5] (setting [16]) were 0.982 (inactive) and 0.968, respectively. Moreover, the values for the cell count in [5] (setting [17]) and in assay [5] (setting [18]) were 797 and 812, respectively. Moreover, in assay [6], the compound was classed as inactive. In addition, the z-score in [7] is -1.48 (inactive).
As to `NC(Cc1cc(O)c(O)cc1O)C(=O)O` (stereo not given), in [1], the period change was 0.12 h (inactive). In addition, in [2], the inhibition was 22% (inactive). In addition, the fluorescence ratio (interference) in assay [3] was 0.9 (inactive). Further, the remaining activity in [4] was 96.6% (inactive). Also, the figures for the fold change in assay [5] (stronger effect = lower value) and in assay [5] (setting [16]) were 1.05 (inactive) and 0.814, respectively. The cell count in assay [5] (setting [17]) is 9010; in [5] (setting [18]), 8570. Moreover, the outcome in [6] was inactive. Further, the z-score in assay [7] was -0.345 (inactive).
As for `NCCCP(=O)(O)O`, the period change in [1] was 0.005 h (inactive). Further, the inhibition in [2] was -1% (inactive). The fluorescence ratio (interference) in [3] was 1 (inactive). Also, in [4], the remaining activity was 111% (inactive). Besides, the fold change in assay [5] (stronger effect = lower value) is 0.943 (inactive); in assay [5] (setting [16]), 2.14. For the same compound, the cell count in assay [5] (setting [17]) amounted to 9360; in assay [5] (setting [18]) it was 9930. The compound was classed as inactive in assay [6]. The z-score in assay [7] is 0.285 (inactive).
